A selection: hits, their analogues and other compounds. The true share with any hit is near 9.9%.
MCF10A rerep – inducers of DNA re-replication in MCF 10A breast cells; MCF 10A DNA re-replication, Hoechst nuclear intensity, 48 h; Potency, µM (top dose mostly 46.1 µM), hits mostly activators; 2.9% of 350,000 active; AID 624296; note: nearly all actives have a fitted effect of over 50% in size
KB-3-1 tox – kills parental KB-3-1 adenocarcinoma cells; Potency, µM (highest dose often 46.1 µM), usual class: cytotoxic; 1.4% of 400,000 active; KB-3-1 viability, CellTiter-Glo ATP luminescence, 72 h; note: nearly all actives have a fitted effect of over 60% in size
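Cells are dispensed, compounds pinned in, plates held at 37 °C for 72 h, then CellTiter-Glo is added and luminescence read after 10 minutes. Cell line: parental KB-3-1 in phenol-red-free DMEM, 10% FBS.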
KB-V1 cytotox – kills drug-selected multidrug resistant KB-V1 cells. KB-V1 MDR cells viability, CellTiter-Glo, 72 h. Potency, µM (series often up to 46.1 µM), usual class: cytotoxic. 3.4% of 400,000 active; note: nearly all actives have a fitted effect of over 60% in size
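Potencies derive from concentration-effect curves fitted to normalized luminescence (CellTiter-Glo) of KB-V1 cells treated for 72 h at 37 degrees C in phenol-red-free DMEM containing 10% FBS.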
IL1B secr inh – inhibitors of inflammasome signaling (IL-1 beta secretion) | AID 743279 | THP-1 LPS/ATP IL-1B secretion, AlphaLISA, 16 h; active compounds read low | activity change, % at 57.5 µM | 4.7% of 360,000 active; in the data active = activity change below about -50%; inconclusive = mostly about -30% to -49%
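Secreted IL-1B measured by AlphaLISA bead assay after 16 h compound exposure of THP-1 cells; compounds (final up to 57.5 uM) added 1 h before LPS (250 ng/mL) and ATP (1.25 mM) stimulation; lower signal means less secretion.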
SW480 rereplic – DNA re-replication induction in SW480 cells; SW480 DNA re-replication, Hoechst DNA content imaging, 48 h; Potency, µM (doses to about 46.1 µM), usual class: activators; 1.8% of 340,000 active; AID 624297; note: nearly all actives have a fitted effect of over 55% in size
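SW480 cells exposed to compounds for 48 hr at 37 C, 5% CO2, then Hoechst-stained 40 min. Nuclear DNA content imaged by fluorescence scanning (405 nm excitation, 500-530 nm emission); re-replication scored as increased high-intensity nuclei.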
Of the large screens only hits and unclear results are named; the others gave an inactive call. Unless noted, calls come from the whole dose curve; as a rule, active = well fitted curve in the direction sought with a large enough effect; inconclusive = small, poorly fitted or top-dose-only effect, or another doubt; inactive = no such curve, though single readings can be large; an effect the other way counts as inactive or inconclusive.

O=C(N/N=C/c1ccc(O)c(O)c1)c1cc(-c2ccccc2)nc2ccccc12	none
O=C(NC(=S)Nc1ccc(Cc2ccncc2)cc1)c1ccccc1F	MCF10A rerep inconclusive, KB-V1 cytotox inconclusive, IL1B secr inh -74.1
COCCCNC(=O)Cn1c(=O)n(-c2ccc(Cl)cc2)c(=O)c2c3c(sc21)CCCCC3	none (no result: MCF10A rerep, IL1B secr inh, SW480 rereplic)
COc1cccc(CN(CC(=O)NCc2ccccc2)C(=O)c2csnn2)c1	none
COc1ccc(CCn2c(C)cc(C(=O)CN3C(=O)C(=O)N(Cc4ccco4)C3=O)c2C)cc1	KB-3-1 tox 5.8µM
Clc1ccc(OCc2nc(-c3ccc(-n4cccc4)cc3)no2)cc1	none (no result: MCF10A rerep, IL1B secr inh, SW480 rereplic)
Cc1ccc(-n2c(C)cc(C(=O)COC(=O)c3ccc[nH]c3=O)c2C)cc1	KB-V1 cytotox 18.4µM
Brc1ccc2nc(-c3cccs3)c(NCC3CCCO3)n2c1 (centres undefined)	MCF10A rerep 20.6µM
CCC(CC)C(=O)Nc1cccc(/C(C)=N\NC(=O)c2ccc(C)s2)c1	none
O=C(NCCc1nc2ccccc2[nH]1)/C(=C/c1ccc2c(c1)OCO2)NC(=O)c1ccccc1	KB-3-1 tox inconclusive
CCOCN(C(=O)Cn1cnc2cc(C)c(C)cc21)c1c(C)cccc1CC	KB-3-1 tox inconclusive, KB-V1 cytotox 5.17µM (no result: MCF10A rerep, IL1B secr inh, SW480 rereplic)
CCOc1ccc(NC(=O)CN(C)C(=O)c2cn(-c3ccc(F)cc3)nc2-c2cccc(OC)c2)cc1OCC	MCF10A rerep inconclusive, KB-V1 cytotox inconclusive
O=C(/C=C/c1ccco1)Nc1ccccn1	MCF10A rerep 15µM, KB-3-1 tox 5.8µM, KB-V1 cytotox inconclusive, SW480 rereplic 5.2µM
O=C(N/N=C/c1ccsc1)c1cc(-c2cccs2)nc2ccccc12	MCF10A rerep 5.8µM, KB-3-1 tox inconclusive, KB-V1 cytotox 13µM, SW480 rereplic 6.5µM
Cc1ccc(NC(NC(=O)Cc2ccccc2)C(Cl)(Cl)Cl)cc1 (centres undefined)	KB-3-1 tox inconclusive, KB-V1 cytotox 15µM
CC(=O)Oc1ccc(C(=O)Nc2ccc(S(=O)(=O)N3CCOCC3)cc2)cc1	MCF10A rerep inconclusive, KB-V1 cytotox inconclusive
Cc1ccc(N(CC(=O)NCCc2ccccc2)C(=O)CCC(=O)Nc2cc(C)ccn2)cc1	none
CC(C)(C)NC(=O)C(=O)NNC(=O)c1cccc(F)c1	IL1B secr inh inconclusive
COc1ccccc1-c1nnc2sc(-c3cnccn3)nn12	MCF10A rerep 18µM, SW480 rereplic inconclusive
Cc1cc(C(=O)CN2C(=O)C(=O)N(Cc3ccccc3)C2=O)c(C)n1CC1COc2ccccc2O1 (centres undefined)	MCF10A rerep 4.61µM
CC(O)C(NS(=O)(=O)c1ccc(Cl)cc1)C(=O)OCC(=O)c1ccc2c(c1)NC(=O)CO2 (centres undefined)	KB-V1 cytotox inconclusive
CCn1c(CNc2ccc(Cl)cc2)nnc1SCC(=O)OC1CCCCC1	MCF10A rerep 12.6µM
Clc1ccccc1-c1csc(Nc2cccnc2)n1	IL1B secr inh -60
COc1ccc(C(=O)Nc2nc(C)c3cc4c(cc3n2)OCO4)cc1	MCF10A rerep inconclusive
O=C(Nc1cc([N+](=O)[O-])ccc1F)C1CC1	none
O=C(CSc1ccccc1C(=O)NCc1ccccc1)NC1CCCCCCC1	KB-V1 cytotox 3.3µM, IL1B secr inh -101
CC(=O)N(NC(=O)c1ccccc1Cl)C1CC(=O)N(c2ccc(C)cc2)C1=O (centres undefined)	MCF10A rerep 16µM
COc1cccc(-c2ccnc3c(-c4ccc(F)cc4)c(C)nn23)c1	none (no result: MCF10A rerep, IL1B secr inh, SW480 rereplic)
CCOc1ccc(NC(=O)Cn2c(=O)oc3cc(S(=O)(=O)N4CCC(C)CC4)ccc32)cc1	none (no result: MCF10A rerep, IL1B secr inh, SW480 rereplic)
Nc1ccc(C(=O)N/N=C/c2sc(N3CCOCC3)nc2-c2ccccc2)cc1	none
CN(C)c1nc(N(C)C)n(Cc2c(Cl)cccc2Cl)n1	MCF10A rerep inconclusive
O=C(N/N=C/c1cccc2ccccc12)c1cc2ccccc2o1	MCF10A rerep 12µM, KB-3-1 tox inconclusive, KB-V1 cytotox inconclusive
